High-throughput results as filed in PubChem.
Shown are actives, neighbours in structure and some others; about 5.4% of the full set was active somewhere.
FMDV inh: High Throughput Screening for Foot and Mouth Disease Virus Antivirals; actives 1.2% (n = 410,000); FMDV antiviral cell-based qHTS; Potency, µM (highest dose often 57.9 µM), most hits filed as inhibitors; calls by dose curve; tested in HEK293T cells; further: read-out not given here; nearly all actives have a fitted effect of over 45% in size
MARV entry inh: qHTS for inhibitors of binding or entry into cells for Marburg Virus; Marburg virus pseudotyped entry inhibition, cell reporter; Potency, µM (doses to about 37.8 µM), usual class: inhibitors; actives 1.8% (n = 300,000); AID 540276, 2011; calls by dose curve; tested in HEK293 cells
Sm TGR block: qHTS Assay for the Inhibitors of Schistosoma Mansoni Peroxiredoxins; purified TGR, DTNB reduction, TNB absorbance 405 nm; Potency, µM (highest dose often 114 µM), actives largely listed as inhibitors; actives 3% (n = 360,000); Schistosoma mansoni thioredoxin glutathione reductase (TGR), Q962Y6; active means well fitted inhibition curve with a large enough effect; inconclusive means small, poorly fitted or top-dose-only effect; inactive means no such curve, though single readings can be large or run the other way; further: nearly all actives have a fitted effect of over 60% in size
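Kinetic colorimetric format: TGR-catalysed, NADPH-driven DTNB reduction monitored via TNB absorbance. Enzyme dispensed at 20 nM; compound exposure 15 min at room temperature before reaction start.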
Vaccinia mCherry: qHTS for Stage-Specific Inhibitors of Vaccinia Orthopoxvirus: mCherry Reporter Primary qHTS; actives 0.63% (n = 310,000); Potency, µM (titrated, usually from 36.5 µM), most hits filed as inhibitors; AID 720579, 2013; Vaccinia virus mCherry reporter infection, fluorescence; calls by dose curve; tested in A549 cells; further: nearly all actives have a fitted effect of over 35% in size
Lassa entry inh: qHTS for Inhibitors of binding or entry into cells for Lassa Virus. Lassa virus pseudotype entry inhibition, cell reporter. Potency, µM (doses to about 37.9 µM), hits mostly inhibitors. actives 1.2% (n = 300,000). AID 540256, 2011; calls by dose curve; tested in HEK293 cells; further: nearly all actives have a fitted effect of over 50% in size
VACV Venus inh: qHTS for Stage-Specific Inhibitors of Vaccinia Orthopoxvirus: Venus Reporter Primary qHTS; Potency, µM (series often up to 36.5 µM), hits mostly inhibitors; actives 0.46% (n = 330,000); Vaccinia virus Venus reporter expression, fluorescence; calls by dose curve; tested in A549 cells; further: nearly all actives have a fitted effect of over 30% in size
Numbers stand for hits; 0 = inactive; ? = inconclusive; - = not tested or not shown.

SMILES	FMDV inh	MARV entry inh	Sm TGR block	Vaccinia mCherry	Lassa entry inh	VACV Venus inh
O=C(CCCc1c[nH]c2ccccc12)NCc1ccccc1F	0	0	0	?	7.9µM	0
O=C(NC1CCN(C(=O)N2c3ccccc3Sc3ccccc32)CC1)c1ccccc1Cl	-	16µM	0	0	0	0
O=C(/C=C/N1CCOCC1)c1coc2ccccc12	0	?	79µM	0	?	0
COc1ccc(C)cc1NS(=O)(=O)c1ccc2c(c1)CCCN2C(C)=O	0	-	0	0	0	0
COc1cc2c(cc1OC)[C@H]1C(=O)c3ccc4c(c3O[C@H]1CO2)C[C@@H](C(C)(C)O)O4	0	-	-	?	-	0
O=C(CSc1nc(=O)n(Cc2ccccn2)c2c1CCC2)Nc1cccc(Cl)c1	0	-	0	0	0	0
COc1cccc(-n2nc(C(N)=O)c(O)cc2=O)c1	0	0	0	0	0	0
CCN(C(=O)CN1C(=O)COc2ccc(S(=O)(=O)N3CCOCC3)cc21)c1cccc(C)c1	0	-	0	0	0	0
COc1ccc(CN2C(=O)NC(=O)/C(=C/c3ccc([N+](=O)[O-])s3)C2=O)cc1	?	?	1.12µM	0	0	0
